The term inhibition denotes the drop in the measured response relative to a control, in per cent.
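Also: values are mean inhibition of MSSK1 (alias of SRPK3).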

Chain of SRSF protein kinase 3 (Homo sapiens) (Q9UPE1 whole entry): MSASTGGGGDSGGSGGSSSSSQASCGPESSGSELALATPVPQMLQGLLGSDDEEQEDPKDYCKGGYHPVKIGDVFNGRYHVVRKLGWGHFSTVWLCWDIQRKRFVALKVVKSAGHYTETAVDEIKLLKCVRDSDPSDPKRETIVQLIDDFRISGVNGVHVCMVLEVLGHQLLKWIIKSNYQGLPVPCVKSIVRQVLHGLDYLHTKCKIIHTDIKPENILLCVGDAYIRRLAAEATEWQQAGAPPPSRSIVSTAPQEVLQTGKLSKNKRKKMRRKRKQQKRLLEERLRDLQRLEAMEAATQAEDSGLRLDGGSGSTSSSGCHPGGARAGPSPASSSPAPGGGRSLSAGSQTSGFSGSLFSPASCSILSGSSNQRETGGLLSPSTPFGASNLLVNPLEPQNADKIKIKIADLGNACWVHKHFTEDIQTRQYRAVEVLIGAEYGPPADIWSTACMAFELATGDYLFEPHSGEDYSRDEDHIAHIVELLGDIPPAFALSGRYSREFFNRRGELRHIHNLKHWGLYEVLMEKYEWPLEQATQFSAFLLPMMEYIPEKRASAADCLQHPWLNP

The test concerns the target SRSF protein kinase 3 (Homo sapiens) (UniProt Q9UPE1). The note with it: at 1 µM.
`CN1CCN(C(=O)c2ccc(NC(=O)Nc3ccc(N(C)c4ccnc(Nc5ccc(CS(C)(=O)=O)cc5)n4)cc3)cc2)CC1`: the inhibition is -1.14%. For the molecule `Oc1cccc(-c2nc(-c3ccccc3)[nH]c2-c2ccncc2)c1`, the inhibition was 12.3%. With `COc1cccc(-n2ncc3c(N/N=C/c4ccc(C)cc4)ncnc32)c1`, the inhibition came to 0.15%. Regarding `CN(C)CCCn1c(-c2nonc2N)nc2cnccc21`, the inhibition was -1.05%. As for `NS(=O)(=O)c1cccc(-c2cc3ccncc3cc2OCc2ccccc2)c1`, the inhibition was -1.61%. Then `O=C1Nc2ccccc2/C1=C/Nc1ccc2[nH]c(=O)[nH]c2c1`, with -0.78%. Then `Cc1ccc(C(=O)NC2CC2)cc1-c1ccc2[nH]ncc2c1`, with -0.89%; and `N#Cc1c(NC(=O)c2ccccc2F)sc2c1CCCC2`, with -0.38%; and `COC(=O)c1ccc2c(c1)C(=Cc1cc(Br)c(O)c(Br)c1)C(=O)N2`, with -0.06%. Consider `NS(=O)(=O)c1ccc(N/N=C2\C(=O)Nc3ccc(Cl)cc32)cc1`, for which the inhibition turned out to be 0.76%.

For the molecule `O=C(Nc1ccc(Oc2ccc3[nH]c(NC(=O)c4ccco4)nc3c2)cc1)Nc1cc(C(F)(F)F)ccc1F`, the inhibition was 39.6%. For the molecule `CS(=O)(=O)Nc1cccc(-c2ccc3c(NC(=O)C4CC4)n[nH]c3c2)c1`, the inhibition was -0.78%. For the molecule `c1ccc(Nc2ncc(-c3ccccc3)o2)cc1`, the inhibition is -0.17%. Take `CC(C)c1ccc(Nc2nccc(-c3cnn4ncccc34)n2)cc1`: the inhibition worked out at 0.7%. In the case of `CCS(=O)(=O)c1ccc(OC)c(Nc2ncc(-c3cccc(OC)c3)o2)c1`, the inhibition came to 0.2%. For the molecule `N#Cc1cccc(Nc2nccc(-c3cnn4ncccc34)n2)c1`, the inhibition came out at 3.11%. Then `COc1cc2ncnc(Nc3ccc4c(cnn4Cc4ccccc4)c3)c2cc1OC`, with -0.51%.

These data come from ChEMBL document CHEMBL1961873, “Compounds: GSK PKIS; Assays: Nanosyn kinase panel” (2012).
